These results are taken from PubChem BioAssay (NCATS).

The structures appear in SMILES notation. Results filed as inconclusive are left out. A number with no mark means an inactive call. The source made the active and inactive calls. Calls come from the whole dose curve; as a rule, active = well fitted cell-killing curve with a large enough effect; inconclusive = small, poorly fitted or top-dose-only effect, or effect the other way; inactive = no such curve, though single readings can be large or run the other way.
Potency is the fitted concentration of half-maximal effect.

A short description of this assay: Quantitative High-Throughput drug screen in 47 multiple myeloma cell lines against the NCATS MIPE library collection: OPM2_DSMZ cell viability assay (AID 1919872). Note: nearly all actives have a fitted effect of over 30% in size. The note with it: OPM2 myeloma viability, CellTiter-Glo ATP luminescence, 48 h; series mostly up to 45.8 µM; viability (% of DMSO): at the top concentration. From the text: PI: Beverly A. Mock Ph.D.
Laboratory of Cancer Biology and Genetics,
Center for Cancer Research, National Cancer Institute,
National Institute of Health, Bethesda, Maryland
Drug resistance and disease progression are common in multiple myeloma (MM) patients, underscoring the need for new therapeutic combinations. […] We hypothesized that effective combinations would reduce MYC expression and enhance p16 activity. […] These preclinical data identify potentially useful drug combinations for evaluation in drug-resistant MM and reveal potential mechanisms of combined drug sensitivity.
Described herein is the primary MIPE qHTS used to cherrypick compounds. Validated compounds were then further tested for potential synergistic activiy.
[1] Peat TJ, Gaikwad SM, Dubois W, Gyabaah-Kessie N, Zhang S, Gorjifard S, Phyo Z, Andres M, Hughitt VK, Simpson RM, Miller MA, Girvin AT, Taylor A, Williams D, D'Antonio N, Zhang Y, Rajagopalan A, Flietner E, Wilson K, Zhang X, Shinn P, Klumpp-Thomas C, McKnight C, Itkin Z, Chen L, Kazandijian D, Zhang J, Michalowski AM, Simmons JK, Keats J, Thomas CJ, Mock BA. Drug combinations identified by high-throughput screening promote cell cycle transition and upregulate Smad pathways in myeloma. Cancer Lett. 2023 Aug 1;568:216284. doi: 10.1016/j.canlet.2023.216284. Epub 2023 Jun 24. PMID: 37356470; PMCID: PMC10408729.
SEQUENCE No. (e.g., 1, 2, 3, etc.); […] (e.g., Cells, Incubation, Reagent, etc.); VALUE and DESCRIPTION.
1; Cells; 5 uL; white, solid bottom 1536-well Greiner assay plate.
2; Compounds; 23 nL; Kalypsis pin tool (Wako USA) equipped with a 1536-well pin head to transfer to the assay plates.
3; Incubation; 48 hours; 37C incubation.
4; Reagent;5uL; CellTiter Glo (Promega).
5; Detector; 425V; Luminescence; Viewlux PerkinElmer.
NOTES (numbers refer to Sequence numbers above)
1. The cell-based screening methods employed in this study were like those previously published. Briefly, the corresponding myeloma cell lines were screened in 1,536-well plates with 500 cells, 5-uL per well for inhibition of cell viability (assessed by measuring ATP levels with CellTiterGlo).
2. NCATS MIPE 4.0 library of approved and investigational drugs were added using the Kalypsis pin tool. Wells treated with DMSO only for 100% viability and media only wells for 0% viability were used as controls.
3. The assay plates were covered and incubated for 48 hours in a 37C, 5% CO2 incubator with controlled humidity.
4. After 48 hours, CellTilter-GloTM luminescent substrate mix (Promega) reagent was added to the assay plate and plates we incubated for 5 min at room temperature.
5. Signal was measured as median relative luminescence units on a ViewLux (PerkinElmer) multiplate reader.
[1] Heske CM, Davis MI, Baumgart JT, Wilson K, Gormally MV, Chen L, Zhang X, Ceribelli M, Duveau DY, Guha R, Ferrer M, Arnaldez FI, Ji J, Tran HL, Zhang Y, Mendoza A, Helman LJ, Thomas CJ. Matrix Screen Identifies Synergistic Combination of PARP Inhibitors and Nicotinamide Phosphoribosyltransferase (NAMPT) Inhibitors in Ewing Sarcoma. Clin Cancer Res. 2017 Dec 1;23(23):7301-7311. doi: 10.1158/1078-0432.CCR-17-1121. Epub 2017 Sep 12. PMID: 28899971; PMCID: PMC6636827.
A general note: In ATP-based viability assays light output follows the ATP content of the culture.
As to `COc1nc(C)nc(Cl)c1NC1=NCCN1`, the “viability (% of DMSO)” value was 109%. As to `CC[C@@]1(O)C(=O)OCc2c1cc1n(c2=O)Cc2cc3c(CN(C)C)c(O)ccc3nc2-1`, the Potency was 16.6 µM (active). Consider `N[C@@H](Cc1c[nH]c2ccc(O)cc12)C(=O)O`, for which the “viability (% of DMSO)” value is 94.5%.

As to `CC(C)Cc1ccc(C(C)C(=O)O)cc1` (stereo not given), the “viability (% of DMSO)” value is 108% [at 23.2 µM].

For the compound `Cc1cc(C(C)(C)C)cc(C)c1CC1=NCCN1`, the “viability (% of DMSO)” value is 102%. Still for that read-out and setting: in the case of `CCCNCC(O)COc1ccccc1C(=O)CCc1ccccc1` (stereo not given) it was 95.8%. `Cc1cn([C@H]2C[C@H](N=[N+]=[N-])[C@@H](CO)O2)c(=O)[nH]c1=O`: the “viability (% of DMSO)” value was 103%. Same read-out and setting: the figure for `NS(=O)(=O)c1cc2c(cc1Cl)NCNS2(=O)=O` is 96.3%; for `Cc1cnc(C(=O)NCCc2ccc(S(=O)(=O)NC(=O)NC3CCCCC3)cc2)cn1` it is 95.5%. On the same count and under the same terms, in the case of `CN1CCN(C2=Nc3cc(Cl)ccc3Nc3ccccc32)CC1` it was 103%. Still for that read-out and setting: in the case of `CN(C)CCC=C1c2ccccc2C=Cc2ccccc21` it was 97.6%. With `Clc1ccc2nsnc2c1NC1=NCCN1`, the “viability (% of DMSO)” value is 105%. Still for that read-out and setting: in the case of `Cc1cc(C(C)(C)C)c(O)c(C)c1CC1=NCCN1` it was 110%; in that of `NCCCCCC(=O)O`, 102%. Turning to `CC12CC3CC(C)(C1)CC(N)(C3)C2`, the “viability (% of DMSO)” value was 116%.

As for `O=c1[nH]cc(F)c(=O)[nH]1`, the “viability (% of DMSO)” value was 110%. In the case of `COc1ccc2c(c1)c(CC(=O)O)c(C)n2C(=O)c1ccc(Cl)cc1`, the “viability (% of DMSO)” value was 109%.

On to `CCOC(=O)Nc1ccc(NCc2ccc(F)cc2)nc1N`, for which the “viability (% of DMSO)” value is 84.3%.

For `CC(C)(Oc1ccc(C2CC2(Cl)Cl)cc1)C(=O)O` (stereo not given), the “viability (% of DMSO)” value was 119% [at 92.2 µM]. The same measure, in the same setting: in the case of `CN(CCOc1ccc(NS(C)(=O)=O)cc1)CCc1ccc(NS(C)(=O)=O)cc1` it was 115%. Still for that read-out and setting: the figure for `Cn1c(=O)c2c(ncn2C)n(C)c1=O` is 96.4%. Consider `CC(CCc1ccc(O)cc1)NCCc1ccc(O)c(O)c1` (stereo not given), for which the Potency was 18.7 µM (active). On to `CCOC(=O)c1ncn2c1CN(C)C(=O)c1cc(F)ccc1-2`, for which the “viability (% of DMSO)” value is 88.5%.

With `Fc1ccc([C@@H]2CCNC[C@H]2COc2ccc3c(c2)OCO3)cc1`, the Potency was 18.7 µM (active). `Nc1nc2c(ncn2COC(CO)CO)c(=O)[nH]1`: the Potency is 23.5 µM (active). Take `COc1ccc(C2CNC(=O)C2)cc1OC1CCCC1` (stereo not given): the “viability (% of DMSO)” value is 114%.

For `Cn1c(=O)c2[nH]cnc2n(C)c1=O`, the “viability (% of DMSO)” value is 107%. For the compound `CC(C)NCC(O)c1ccc(O)c(O)c1` (stereo not given), the “viability (% of DMSO)” value is 79.6%. For `C[C@](N)(Cc1ccc(O)c(O)c1)C(=O)O`, the Potency was 7.43 µM (active).

Turning to `NC(CO)C(=O)NNCc1ccc(O)c(O)c1O` (stereo not given), the Potency is 18.7 µM (active).

On to `NC(=O)NO`, for which the Potency is 6.62 µM (active).

With `CCOC(=O)C(C)(C)Oc1ccc(Cl)cc1`, the “viability (% of DMSO)” value was 128%.

Take `Cc1ccc(-c2cc(C(F)(F)F)nn2-c2ccc(S(N)(=O)=O)cc2)cc1`: the “viability (% of DMSO)” value was 98%. On the same count and under the same terms, the figure for `Nc1nnc(-c2cccc(Cl)c2Cl)c(N)n1` is 101%. Turning to `CN(C)c1nc(N(C)C)nc(N(C)C)n1`, the “viability (% of DMSO)” value was 101%.

For the compound `CC(COc1ccccc1)N(CCCl)Cc1ccccc1` (stereo not given), the “viability (% of DMSO)” value is 111%.

`Cn1cnc2c1c(=O)[nH]c(=O)n2C`: the Potency was 20.9 µM (active). For the compound `CCC1(c2ccccc2)C(=O)NCNC1=O`, the “viability (% of DMSO)” value was 93.2%.

For `CC(C(=O)O)c1cccc(C(=O)c2ccccc2)c1` (stereo not given), the “viability (% of DMSO)” value is 87.5%. The same measure, in the same setting: in the case of `NC12CC3CC(CC(C3)C1)C2` it was 96.9%.
